Data published in PubChem BioAssay (EPA / NIEHS).
Activity calls are given as the source filed them. Rule for the calls: active = hit-call score of the fitted dose curve at least 0.9, where 1 is the maximum; inactive = score below 0.9.

Test: APR_HepG2_MitoMass_24hr: Apredica 24-hour HepG2 Assay for Mitochondrial Mass (AID 2282912)
Details: high-content imaging, actives raise or lower the signal
Method: APR_HepG2_24hr is a cell-based, multiplexed-readout assay that uses HepG2, a human liver cell line, with measurements taken at 24 hours after chemical dosing in a 384-well plate.APR_HepG2_MitoMass_24hr is one of 10 assay component(s) measured or calculated from the APR_HepG2_24hr assay. It is designed to make measurements of cell phenotype, a form of morphology reporter, as detected with fluorescence intensity signals by HCS Fluorescent Imaging technology.Data from the assay component APR_HepG2_MitoMass_24hr was analyzed into 1 assay endpoint. This assay endpoint, APR_HepG2_MitoMass_24hr, was analyzed with bidirectional fitting relative to DMSO as the negative control and baseline of activity. Using a type of morphology reporter, gain or loss-of-signal activity can be used to understand changes in the signaling. Furthermore, this assay endpoint can be referred to as a primary readout, because this assay has produced multiple assay endpoints where this one serves a signaling function. To generalize the intended target to other relatable targets, this assay endpoint is annotated to the cell morphology intended target family, where the subfamily is organelle conformation.
Cells were treated with dimethyl sulfoxide (DMSO) as a solvent control at a final concentration of 0.5% v/v or with compounds in DMSO with a resulting final DMSO concentration of 0.5% v/v. Compound treatment was done at concentrations of 0.39, 0.78, 1.56, 3.12, 6.24, 12.5, 25, 50, 100, and 200 uM in duplicate on each plate. Cells were treated with compounds for 1, 24, or 72 hr. Carbonyl […] m-chloro-phenylhydrazone (CCCP) and taxol were used as positive controls for mitochondrial function and cytoskeletal stability, respectively; DMSO served as the negative control for this experiment. Cells were fixed by the direct addition of 50 uL formaldehyde in Hank's Balanced Salt Solution (HBSS) to a final concentration of 3.7%. After incubation in the fixation medium for 30 min at room temperature (293-298 K), cells were rinsed twice with HBSS and treated with cell permeabilization buffer (16 uL of 0.5% Triton X-100) for 10 min at room temperature (293-298 K) before labeling. For mitochondrial membrane potential and mitochondrial measurements, pre-fixed cells were incubated with 50 uL of MitoTracker Red CMXRos (Invitrogen) at a concentration of 250 nM for 30 min before fixation. In the remaining cases, post-fixed cells were labeled by incubation with a multiplexed mixture of primary antibodies in HBSS for 60 min at room temperature (293-298 K) to detect immunoreactivity of c-Jun (1:500), phospho-histone H3 (1:100), phospho-histone H2A.x (1:200), p53 (1:400), alpha-tubulin (1:200) and Hoechst 33342 (2 ug/mL). Cells were labeled for multiplexed imaging on two separate plates: a) Hoechst 33342, MitoTracker Red, phospho-histone H3, and alpha-tubulin, and b) Hoechst 33342, phospho-histone H2A.x, and c-Jun. A final rinse with HBSS (50 uL) was performed before analysis. The primary and secondary antibodies for the proteins were phospho-histone H3 (rabbit anti-phospho-histone H3 and FITC-donkey anti-rabbit IgG), phospho-histone H2A.x (mouse anti-phospho-histone H2A.x and FITC-donkey anti-mouse IgG), c-Jun (rabbit anti-phospho-c-Jun and Cy3-donkey anti-rabbit IgG), p53 (sheep anti-p53 and Cy5-donkey anti-sheep IgG), alpha-tubulin (mouse anti-alpha-tubulin and Cy5-donkey anti-mouse IgG). These antibodies are available as the CellCiphr HepG2 assay kit (Millipore).Digital images of each well were captured using a Cellomics ArrayScan VTI (Thermo Scientific Cellomics) (0.8 NA objective, 0.63x optical coupler, and XF-93 filter set) at 20x magnification. The images were acquired using the autofocus feature of the ArrayScan instrument, which entails the following steps. First, the camera focuses on channel 1 (Hoechst 33342), where nuclei are identified. Second, a Z offset of 1 um is used for capturing mitochondria (MitoTracker Red). […]
In the case of `NC(=O)N1C(=O)C(C(=O)c2cc(Cl)cs2)c2cc(F)c(Cl)cc21` (stereo not given), the AC50 is reported as 107 µM (active).
In the case of `CC#C[C@]1(O)CC[C@H]2[C@@H]3CCC4=CC(=O)CCC4=C3[C@@H](c3ccc(N(C)C)cc3)C[C@@]21C`, the outcome is reported as “inactive”.
For `CN1CCC[C@H]1c1cccnc1`, the outcome was “inactive”.
With `OCCC(F)(F)C(F)(F)C(F)(F)C(F)(F)C(F)(F)C(F)(F)F` the outcome was “inactive”.
For `CCCCCCCCCCCCCCCS(=O)(=O)Oc1ccccc1`, the outcome was “inactive”.
For `Oc1cc2ccccc2c2ccccc12`, the AC50 was 97.7 µM (active).
In the case of `O=[N+]([O-])c1ccc(O)cc1`, the outcome is reported as “inactive”.
With `CC[C@H](c1ccc(O)cc1)[C@@H](CC)c1ccc(O)cc1` the outcome was “inactive”.
For `O=C(/C=C/c1ccc(O)cc1)CC(=O)/C=C/c1ccc(O)cc1`, the AC50 was 61 µM (active).
For `CC(C)(C)c1cc(C(C)(C)C)c(O)c(C(C)(C)C)c1`, the outcome was “inactive”.
With `OCCC(F)(F)C(F)(F)C(F)(F)C(F)(F)C(F)(F)C(F)(F)C(F)(F)C(F)(F)F` the AC50 was 29.9 µM (active).
For `C=C(C)C(=O)OCCC(F)(F)C(F)(F)C(F)(F)C(F)(F)C(F)(F)C(F)(F)F`, the outcome was “inactive”.
With `CC(C)CCCCCCOC(=O)CCCCC(=O)OCCCCCCC(C)C` the outcome was “inactive”.
With `CCC(=C(c1ccc(O)cc1)c1ccc(OCCN(C)C)cc1)c1ccccc1` the outcome was “inactive”.
With `CC(=O)NC1(c2cccc(F)c2)CCN(CC[C@@]2(c3ccc(Cl)c(Cl)c3)CN(c3ccccc3)C(=O)CO2)CC1` the AC50 was 151 µM (active).
For `Oc1cccc(O)c1`, the outcome was “inactive”.
In the case of `CN1CCN(c2ccccc2/C=C2\SCCN(c3ccc(Cl)c(Cl)c3)C2=O)CC1`, the outcome is reported as “inactive”.
For `COCC(C)OCC(C)O` (stereo not given), the outcome was “inactive”.
For `CCCCC[C@H](O)CC(=O)CCc1ccc(O)c(OC)c1`, the outcome was “inactive”.
For `CCCCC(CC)COC(=O)CCCCC(=O)OCC(CC)CCCC` (stereo not given), the outcome was “inactive”.
With `CN(C)C=O` the outcome was “inactive”.
With `O=C(O)c1ccccc1C(c1ccc(O)cc1)c1ccc(O)cc1` the outcome was “inactive”.
In the case of `CCC(C)(C)C1CCC(O)CC1` (stereo not given), the outcome is reported as “inactive”.
With `CCCCOCCO` the outcome was “inactive”.
In the case of `Cc1cc(C)c(O)c(C)c1`, the outcome is reported as “inactive”.
With `Nc1cccc2c(N)cccc12` the outcome was “inactive”.
With `COCC(C)O` (stereo not given) the outcome was “inactive”.
For `CC(O)CO` (stereo not given), the outcome was “inactive”.
For `CCc1nn(C2CCCCC2)c2cc(C3(C#N)CCC(C(=O)O)CC3)ccc12` (stereo not given), the outcome was “inactive”.
With `c1ccc2c(c1)ccc1ccccc12` the outcome was “inactive”.
In the case of `O=C(OCCOCCOC(=O)c1ccccc1)c1ccccc1`, the outcome is reported as “inactive”.
With `COc1cc(CCC(=O)CC(=O)CCc2ccc(O)c(OC)c2)ccc1O` the outcome was “inactive”.
In the case of `O=C(O)Cc1cc(I)c(Oc2cc(I)c(O)c(I)c2)c(I)c1`, the outcome is reported as “inactive”.
With `N#C[C@@H]1CC(F)(F)CN1C(=O)CNC1CC2CCC(C1)N2c1ncccn1` (stereo not given in full) the outcome was “inactive”.
With `OC1CCCCC1` the outcome was “inactive”.
With `OC1CCC(C2CCCCC2)CC1` (stereo not given) the outcome was “inactive”.
For `O=c1c(-c2ccc(O)cc2)coc2cc(O)ccc12`, the outcome was “inactive”.
For `CCCOc1sc(C(=O)N2CCC(c3cc(CN)ccc3F)CC2)c(C)c1Br`, the outcome was “inactive”.
For `CC(C)(C)c1ccc(O)c(C(C)(C)C)c1`, the outcome was “inactive”.
For `C[C@@H]1C[C@H]2[C@@H]3CCC4=CC(=O)C=C[C@]4(C)[C@@]3(F)[C@@H](O)C[C@]2(C)[C@@]1(O)C(=O)COP(=O)(O)O`, the AC50 was 2.64 µM (active).
